This note sets out measurements from PubChem BioAssay.

Values without a mark were called inactive. The source made the active and inactive calls.

A short description of the first experiment: budding yeast growth changes without added modifier – OD600, strain BY4716, 24 h, basal condition, primary screen (AID 1173). The following applies: S. cerevisiae BY4716 growth, OD600, 24 h; higher = more signal, called active from +8 up or from −8 down.
On to `CCOC(=O)NN=C1C[C@@H](O)[C@@H](O)[C@@H]2[C@@H]3C(=O)N(Cc4ccc5c(c4)OCO5)C(=O)[C@@H]3CC[C@H]12`, for which the z-score was 0.923. The same measure, in the same setting: for `CC(C)=NO[C@H](C)c1cn([C@H](CO)Cc2ccccc2)nn1` the value was -0.489; for `CCOC(=O)[C@H](CC(C)C)NC(=O)CCC1CC(OC(=O)NCc2cccc3ccccc23)CC2(CCCC(COC(=O)NCCOc3ccccc3)O2)O1` (some centres not stated), -0.895; for `CC(C)[C@@H](OCc1ccccc1)[C@H](C)C=NOC[C@@H](O)COCc1ccco1`, -11.9 (active). For the compound `CCOC(=O)[C@H](CC(C)C)NC(=O)CCC1CC(OC(=O)NCc2cccc3ccccc23)CC2(CCCC(COC(=O)NCCOC)O2)O1` (some centres not stated), the z-score is -2.14.

For the compound `CON=C1[C@H]2CCn3c(=O)n(-c4ccccc4)c(=O)n3[C@H]2[C@H](O)[C@@H]2O[C@H]12`, the z-score was -1.45. Same read-out and setting: under `CO[C@@H]1COC(=O)CC=C[C@@H](C)[C@@H]2C=C[C@H](O)[C@@H](COC(=O)CC=C[C@H]1C)O2` stands -1.65; under `COC(=O)[C@@H]1CC[C@H](C)[C@@H](c2ccc(C)cc2)N1C(=O)c1ccc(C=NOCC[C@@H]2C=C[C@H](OC(C)=O)[C@@H](COC(C)=O)O2)cc1`, 1.76; under `CCOC(=O)CCN1C(=O)[C@H]2[C@H]3[C@H](O)[C@H](O)CC(=NOCc4ccccc4)[C@H]3CC[C@H]2C1=O`, 0.556. Still for that read-out and setting: under `CCOC(=O)NN=C1C[C@@H](O)[C@@H](O)[C@@H]2[C@@H]3C(=O)N(c4cccc(Oc5ccccc5)c4)C(=O)[C@@H]3CC[C@H]12` stands -0.946; under `COC(=O)CC=C[C@@H](C)[C@@H](C=NOC(C)CN1CCCc2nc(C)c(C)cc21)OC` (some centres not stated), 0.0692.

A short description of the next experiment: viability profiling in MM1S myeloma cells – cell-based, resazurin fluorescence, basal, 24 h, PK04 Diversity Set, profiling panel (AID 1174).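 Further: MM1S multiple myeloma cell line; test concentration not given here.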 Particulars: higher = more signal, called active from +8 up or from −8 down.
For the compound `C[C@@H]1NC(=O)[C@@H](C)COC(=O)[C@H](C)NC(=O)[C@@H](C)COC1=O`, the z-score is -0.325. On the same count and under the same terms, for `C[n+]1ccc(-c2ccc(CO)cc2)cc1` the value was -0.404. On the same count and under the same terms, for `O=C1C[C@@H](O)[C@@H](O)[C@@H]2[C@@H]3C(=O)N(C[C@@H]4CCCO4)C(=O)[C@@H]3CC[C@H]12` the value was -0.0898; for `CCN1C(=O)[C@@H]2[C@H]3C(=CC[C@@H]2C1=O)C1(OCCCO1)[C@H]1O[C@H]1[C@H]3O`, -8.78 (active); for `COC(=O)C=CCCc1coc(C=CCNC(=O)OC)n1`, 0.0455.

As to `COC(=O)CC=C[C@@H](C)[C@@H](C=NO[C@@H](C)c1cn([C@H](CO)Cc2ccccc2)nn1)NS(=O)(=O)c1ccc(C)cc1`, the z-score was -0.412. The same measure, in the same setting: under `O=C(NN=C1C[C@@H](O)[C@@H](O)[C@@H]2[C@@H]3C(=O)N(C[C@@H]4CCCO4)C(=O)[C@@H]3CC[C@@H]12)OCc1ccccc1` stands 0.169; under `CCOC(=O)C1=NO[C@@]2(C=C(Br)C3(OCCCO3)[C@H]3O[C@H]32)C1`, -0.227; under `COCCNC(=O)OCC1CCCC2(CC(OC(=O)NCc3ccc4c(c3)OCO4)CC(CCC(=O)N[C@@H](C)C(=O)OC)O2)O1` (some centres not stated), -0.0741. Still for that read-out and setting: for `COc1ccc(COC(=O)NN=C2C[C@@H](O)[C@@H](O)[C@@H]3[C@@H]4C(=O)N(c5ccc(F)cc5F)C(=O)[C@@H]4CC[C@H]23)cc1` the value was 0.317; for `CC(CCN1CCCc2nc(C)c(C)cc21)=NOC(C)CN1CCCCc2nc(C)c(C)cc21` (configuration not stated), -0.221.

Consider `COC(=O)CC=C[C@@H](C)[C@@H](C=NOCC[C@@H]1C=C[C@H](OC(C)=O)[C@@H](COC(C)=O)O1)OC`, for which the z-score was -0.104.

Turning to `CC(CCN1CCCCc2nc(C)c(C)cc21)=NOC[C@@H](O)COCc1ccco1`, the z-score is -0.399.

For `CCOC(=O)[C@H](Cc1ccccc1)NC(=O)CCC1CC(OC(=O)NCc2cccc3ccccc23)CC2(CCCC(COC(=O)NCc3cccc(C(F)(F)F)c3)O2)O1` (some centres not stated), the z-score was 0.415.

Regarding `CCOC(=O)[C@H](CC(C)C)NC(=O)CCC1CC(OC(=O)NCCc2ccc(F)cc2)CC2(CCCC(COC(=O)NCCOc3ccccc3)O2)O1` (some centres not stated), the z-score is 0.2. The same measure, in the same setting: under `COC(=O)[C@H]1[C@@H](O)[C@@]2(O)c3ccccc3O[C@@]2(c2ccccc2)[C@@H]1c1ccccc1` stands -0.683. For the compound `C#CCCCON=C1C[C@@H](O)[C@@H](O)[C@@H]2[C@@H]3C(=O)N(C(C)(C)C)C(=O)[C@@H]3CC[C@H]12`, the z-score is -0.0486.

Take `CO[C@@H]1C=CCC(=O)N[C@@H](C)C(=O)OC[C@@H](OC)[C@H](C)CCCC(=O)OC[C@H]1C`: the z-score is 0.719. On the same count and under the same terms, under `CON=C[C@@H](C)[C@H](OCc1ccccc1)C(C)C` stands 0.548. Still for that read-out and setting: under `Cc1ccc(S(=O)(=O)n2c3ccccc3c3nnc(C(=O)c4ccccc4)nc32)cc1` stands -0.508; under `CC(C)CON=C1C[C@@H](O)[C@@H](O)[C@@H]2[C@@H]3C(=O)N(C4CCCCC4)C(=O)[C@@H]3CC[C@H]12`, -0.143. Same read-out and setting: for `CO[C@@H]1COC(=O)CC=C[C@@H](C)[C@H](OC)COC(=O)[C@@H](C)COC(=O)CC=C[C@H]1C` the value was 0.586; for `COC(=O)CC=C[C@@H](C)[C@@H](C=NO[C@@H](C)c1cn([C@H](CO)Cc2ccccc2)nn1)OC`, 0.104; for `COC(=O)CC=C[C@@H](C)[C@@H](C=NOC[C@@H](O)[C@H]1O[C@@H]2OC(C)(C)O[C@@H]2[C@H]1O)NS(=O)(=O)c1ccc(C)cc1`, -0.502. Take `COc1ccc(O[C@H]2C=C[C@@H](c3ccccc3)O[C@@H]2COC(=O)CCC(C)=NOC(C)CN2CCCc3nc(C)c(C)cc32)cc1` (some centres not stated): the z-score is -0.317. On the same count and under the same terms, under `CCOC(=O)NN=C1C[C@@H](O)[C@@H](O)[C@@H]2[C@@H]3C(=O)N(Cc4ccc5c(c4)OCO5)C(=O)[C@@H]3CC[C@H]12` stands -0.343; under `CC(C)=NO[C@H](C)c1cn([C@H](CO)Cc2ccccc2)nn1`, -0.11; under `CCOC(=O)[C@H](CC(C)C)NC(=O)CCC1CC(OC(=O)NCc2cccc3ccccc23)CC2(CCCC(COC(=O)NCCOc3ccccc3)O2)O1` (some centres not stated), 0.572. Same read-out and setting: for `CC(C)[C@@H](OCc1ccccc1)[C@H](C)C=NOC[C@@H](O)COCc1ccco1` the value was -0.911; for `CCOC(=O)[C@H](CC(C)C)NC(=O)CCC1CC(OC(=O)NCc2cccc3ccccc23)CC2(CCCC(COC(=O)NCCOC)O2)O1` (some centres not stated), 1.35. The same measure, in the same setting: under `CON=C1[C@H]2CCn3c(=O)n(-c4ccccc4)c(=O)n3[C@H]2[C@H](O)[C@@H]2O[C@H]12` stands 0.333; under `CO[C@@H]1COC(=O)CC=C[C@@H](C)[C@@H]2C=C[C@H](O)[C@@H](COC(=O)CC=C[C@H]1C)O2`, 0.992; under `COC(=O)[C@@H]1CC[C@H](C)[C@@H](c2ccc(C)cc2)N1C(=O)c1ccc(C=NOCC[C@@H]2C=C[C@H](OC(C)=O)[C@@H](COC(C)=O)O2)cc1`, -0.761. In the case of `CCOC(=O)CCN1C(=O)[C@H]2[C@H]3[C@H](O)[C@H](O)CC(=NOCc4ccccc4)[C@H]3CC[C@H]2C1=O`, the z-score is -1.34. Still for that read-out and setting: for `CCOC(=O)NN=C1C[C@@H](O)[C@@H](O)[C@@H]2[C@@H]3C(=O)N(c4cccc(Oc5ccccc5)c4)C(=O)[C@@H]3CC[C@H]12` the value was -1.12.

On to `COC(=O)CC=C[C@@H](C)[C@@H](C=NOC(C)CN1CCCc2nc(C)c(C)cc21)OC` (some centres not stated), for which the z-score was 0.141.
